Like-named read-outs stand apart in the source and are kept apart here.
Key:
Set-up in all cases: species or system human, MV4-11 + K-562 + COLO205 + SK-N-BE2 + OVCAR-8
[1] = test system: IRAK3; conditions: read-out: apparent Kd, compound concentrations: 100 nM and 1000 nM (sheet 'Samples'), n = 1
[2] = test system: CDK2; conditions: read-out: apparent Kd, n = 1
[3] = test system: PDGFRB; conditions: read-out: apparent Kd, compound concentrations: 100 nM and 1000 nM (sheet 'Samples'), n = 1
[4] = test system: PIK3CG; conditions: read-out: apparent Kd, compound concentrations: 100 nM and 1000 nM (sheet 'Samples'), n = 1
[5] = test system: ROCK1; conditions: read-out: apparent Kd, n = 1
[6] = test system: ULK1; conditions: read-out: apparent Kd; compound concentrations: 100 nM and 1000 nM (sheet 'Samples'), CATDS: 1.11724420901094E-2; n = 1
[7] = test system: CDK9; conditions: read-out: apparent Kd, n = 1
[8] = test system: ICK; conditions: read-out: apparent Kd, n = 1
[9] = test system: TGFBR2; conditions: read-out: apparent Kd, n = 1
[10] = test system: MTOR; conditions: read-out: apparent Kd, compound concentrations: 100 nM and 1000 nM (sheet 'Samples'), n = 1
[11] = test system: CDC42BPA; conditions: read-out: apparent Kd, n = 1
[12] = test system: CDC42BPG; conditions: read-out: apparent Kd, n = 1
[13] = test system: PRKG1; conditions: read-out: apparent Kd, n = 1
[14] = test system: EPHA1; conditions: read-out: apparent Kd; compound concentrations: 100 nM and 1000 nM (sheet 'Samples'), CATDS: 3.2414414086750797E-2; n = 1
[15] = test system: AXL; conditions: read-out: apparent Kd; compound concentrations: 100 nM and 1000 nM (sheet 'Samples'), CATDS: 9.0934128648907098E-2; n = 1
[16] = compound concentrations:100 nM and 1000 nM (sheet 'Samples')

For `COC(=O)c1cccc(NC(=O)NC2CCN(c3ccnc(Nc4cc(OC)c(OC)c(OC)c4)n3)C2)c1` (stereo not drawn) [GSK1379767A], the potency estimated from few doses ([1]; CATDS: 0.12620401960154601) was 1050 nM.
Work on `O=C(O)C(F)(F)F.O=c1[nH]ccc2nc(N[C@@H]3CCNC3)nc(Nc3ccc4c(c3)S(=O)(=O)CC4)c12` [GSK2181306A] yielded a potency estimated from few doses ([2]; compound concentrations: 100 nM and 1000 nM (sheet 'Samples'), CATDS: 1.3422730745161799E-2) of 398 nM, a potency estimated from few doses ([3]; CATDS: 8.63750114385467E-3) of 1400 nM and a potency estimated from few doses ([4]; CATDS: 1.1005849922452E-2) of 648 nM. For the same compound, the potency estimated from few doses ([5]; compound concentrations: 100 nM and 1000 nM (sheet 'Samples'), CATDS: 8.6334191105918393E-3) was 1410 nM and the potency estimated from few doses [6] was 623 nM.
For `CCN(CC)Cc1ccc(Nc2nccc(-c3cnn4ncccc34)n2)cc1` [GW780056X], the potency estimated from few doses ([7]; compound concentrations: 100 nM and 1000 nM (sheet 'Samples'), CATDS: 0.168116243338059) was 19.4 nM, the potency estimated from few doses ([8]; compound concentrations: 100 nM and 1000 nM (sheet 'Samples'), CATDS: 2.9886591978346599E-2) was 433 nM and the potency estimated from few doses ([3]; CATDS: 2.40786043408843E-2) was 746 nM.
In the case of `c1ccc(-c2n[nH]cc2Nc2ccnc3ccccc23)nc1` [GW694077X], the potency estimated from few doses ([1]; CATDS: 9.0170551839232005E-2) is reported as 57.6 nM, the potency estimated from few doses ([5]; compound concentrations: 100 nM and 1000 nM (sheet 'Samples'), CATDS: 2.4219369604879502E-2) is reported as 1650 nM and the potency estimated from few doses ([9]; compound concentrations: 100 nM and 1000 nM (sheet 'Samples'), CATDS: 2.8342721884761699E-2) is reported as 940 nM.
Compound `NS(=O)(=O)c1cccc(-c2ccc3c(NC(=O)C4CC4)n[nH]c3c2)c1` [SB-741905] has a potency estimated from few doses ([10]; CATDS: 0.166958544620607) of 626 nM.
With `CC(C)(CO)CNC(=O)c1ccc2c(c1)/C(=N/Nc1ccc(S(N)(=O)=O)cc1)C(=O)N2` [GW301784X] the potency estimated from few doses [2, 16] was 87.1 nM, the potency estimated from few doses [8, 16] was 1680 nM and the potency estimated from few doses [9, 16] was 822 nM.
For `CN[C@H](C#Cc1c(F)ccc2c1/C(=C/c1[nH]ccc1OC)C(=O)N2)CO.Cl` [RO0283049-001], the potency estimated from few doses ([2]; compound concentrations: 100 nM and 1000 nM (sheet 'Samples'), CATDS: 2.1826327845386101E-2) was 1310 nM.
For `Cc1occc1-c1nc(N)c(OC[C@@H](N)Cc2c[nH]c3ccccc23)cc1-c1cc2c(C)n[nH]c2cn1` [GSK1660450B], the potency estimated from few doses [11, 16] was 34.6 nM and the potency estimated from few doses [12, 16] was 65.4 nM.
`CNCC1CCn2c(c(C3=C(c4cn(C)c5ccccc45)C(=O)NC3=O)c3ccccc32)C1` (stereo not drawn) [RO0318676-000] was tested, and the potency estimated from few doses ([2]; compound concentrations: 100 nM and 1000 nM (sheet 'Samples'), CATDS: 2.9072745389082302E-2) was 1540 nM.
Compound `NS(=O)(=O)c1ccc(NC=C2C(=O)Nc3ccc4ncsc4c32)cc1` [GW589933X] has a potency estimated from few doses ([2]; compound concentrations: 100 nM and 1000 nM (sheet 'Samples'), CATDS: 6.9687110689249002E-2) of 65.8 nM, a potency estimated from few doses ([7]; compound concentrations: 100 nM and 1000 nM (sheet 'Samples'), CATDS: 2.7445436907685701E-2) of 414 nM and a potency estimated from few doses ([8]; compound concentrations: 100 nM and 1000 nM (sheet 'Samples'), CATDS: 1.95269690039667E-2) of 1050 nM. For the same compound, the potency estimated from few doses ([3]; CATDS: 2.1122847549312301E-2) was 826 nM.
`COc1cc[nH]c1/C=C1\C(=O)Nc2ccc(F)c(C#C[C@@H](O)[C@@H](N)[C@@H](C)O)c21` [RO0283120-000] was tested, and the potency estimated from few doses [7, 16] was 1130 nM and the potency estimated from few doses [9, 16] was 1600 nM.
Work on `NS(=O)(=O)c1ccc(N/C=C2\C(=O)Nc3ccc4ncsc4c32)cc1` [GW297361X] yielded a potency estimated from few doses ([2]; compound concentrations: 100 nM and 1000 nM (sheet 'Samples'), CATDS: 7.9429171662671896E-2) of 232 nM and a potency estimated from few doses ([7]; compound concentrations: 100 nM and 1000 nM (sheet 'Samples'), CATDS: 3.67324795233104E-2) of 1040 nM.
In the case of `COc1cc[nH]c1/C=C1\C(=O)Nc2ccc([N+](=O)[O-])c(N3CC[C@@H](O)C3)c21` [RO0504985-000], the potency estimated from few doses ([2]; compound concentrations: 100 nM and 1000 nM (sheet 'Samples'), CATDS: 3.3217097054667903E-2) is reported as 1280 nM, the potency estimated from few doses ([7]; compound concentrations: 100 nM and 1000 nM (sheet 'Samples'), CATDS: 3.1258790077652497E-2) is reported as 1620 nM and the potency estimated from few doses ([8]; compound concentrations: 100 nM and 1000 nM (sheet 'Samples'), CATDS: 0.118189348894571) is reported as 47 nM. The potency estimated from few doses ([3]; CATDS: 3.1166812666601599E-2) was 1640 nM and the potency estimated from few doses ([9]; compound concentrations: 100 nM and 1000 nM (sheet 'Samples'), CATDS: 3.2384825488945002E-2) was 1410 nM.
In the case of `CC(C)N1CC(=O)N(C)c2cnc(Nc3cccc(S(=O)(=O)CCN4CCOCC4)c3)nc21` [BI00009348], the potency estimated from few doses ([4]; CATDS: 0.22323444695651501) is reported as 109 nM.
For `Cl.Cl.NCC(NCc1ccc(-c2ccnc3[nH]ccc23)s1)c1ccccc1.NCC(NCc1ccc(-c2ccnc3[nH]ccc23)s1)c1ccccc1` (stereo not drawn) [GSK1321565A], the potency estimated from few doses [13, 16] was 1060 nM.
`CCn1c(-c2nonc2N)nc2cncc(Br)c21` [SB-738004] showed a potency estimated from few doses [11, 16] of 2130 nM, a potency estimated from few doses [7, 16] of 1120 nM and a potency estimated from few doses [5, 16] of 181 nM.
`Cl.Cl.NC[C@H](CC1CCCCC1)NC(=O)c1ccc(-c2ccnc3[nH]ccc23)s1.NC[C@H](CC1CCCCC1)NC(=O)c1ccc(-c2ccnc3[nH]ccc23)s1` [GSK1581428A] gave a potency estimated from few doses [11, 16] of 28.9 nM, a potency estimated from few doses [13, 16] of 41.4 nM and a potency estimated from few doses [5, 16] of 29.2 nM.
With `O=C1N=C(NCc2ccccc2Br)S/C1=C\c1ccc2ncccc2c1` [RO4506918-000] the potency estimated from few doses ([12]; compound concentrations: 100 nM and 1000 nM (sheet 'Samples'), CATDS: 7.9298685313138301E-2) was 1370 nM.
Work on `CCC(CC)(CC)n1cnc2c(N)ncnc21` [SKF-97620] yielded a potency estimated from few doses [14] of 828 nM, a potency estimated from few doses ([10]; CATDS: 6.0851943016667201E-2) of 220 nM and a potency estimated from few doses ([4]; CATDS: 3.56480592193908E-2) of 658 nM. It also gave a potency estimated from few doses ([5]; compound concentrations: 100 nM and 1000 nM (sheet 'Samples'), CATDS: 2.49048423205754E-2) of 1780 nM.
Work on `O=C1N=C(N[C@H](CO)c2ccccc2)S/C1=C\c1ccc2ncccc2c1` [RO4554339-000] yielded a potency estimated from few doses ([11]; compound concentrations: 100 nM and 1000 nM (sheet 'Samples'), CATDS: 8.0851127030257999E-2) of 2180 nM.
`Cn1cc(C2=C(c3ccc(OC[C@@H](O)CO)cc3)C(=O)NC2=O)c2ccccc21` [RO3208546-000] was tested, and the potency estimated from few doses ([10]; CATDS: 4.7243035246753197E-2) was 730 nM.
Work on `NS(=O)(=O)c1ccc(N/N=C2\C(=O)Nc3ccc4ncccc4c32)cc1` [GW305178X] yielded a potency estimated from few doses ([2]; compound concentrations: 100 nM and 1000 nM (sheet 'Samples'), CATDS: 0.10178285521581799) of 134 nM and a potency estimated from few doses ([7]; compound concentrations: 100 nM and 1000 nM (sheet 'Samples'), CATDS: 4.6560668202509002E-2) of 1210 nM.
In the case of `Cl.Nc1nc(-c2ccc3c(c2)C(=Cc2cc(Br)c(O)c(Br)c2)C(=O)N3)cs1` [GW407323A], the potency estimated from few doses ([2]; compound concentrations: 100 nM and 1000 nM (sheet 'Samples'), CATDS: 3.5649543484101501E-2) is reported as 720 nM.
`Cc1cc(NC(=O)c2cccc(NC(=O)/C=C/CN(C)C)c2)ccc1Nc1nccc(-c2cccnc2)n1` [JNK-IN-7] showed a potency estimated from few doses [8, 16] of 1290 nM.
Work on `O=C1N=C(NCCc2ccccc2Cl)S/C1=C\c1ccc2ncccc2c1` [RO4498484-000] yielded a potency estimated from few doses ([11]; compound concentrations: 100 nM and 1000 nM (sheet 'Samples'), CATDS: 5.5434431749678797E-2) of 2450 nM.
In the case of `Cl.Cl.NCC(NC(=O)c1cc(-c2ccnc3[nH]ccc23)cs1)c1ccccc1.NCC(NC(=O)c1cc(-c2ccnc3[nH]ccc23)cs1)c1ccccc1` (stereo not drawn) [GSK1229959A], the potency estimated from few doses ([11]; compound concentrations: 100 nM and 1000 nM (sheet 'Samples'), CATDS: 7.2504197887005906E-2) is reported as 15.3 nM, the potency estimated from few doses ([12]; compound concentrations: 100 nM and 1000 nM (sheet 'Samples'), CATDS: 9.9615433098280207E-2) is reported as 8.8 nM and the potency estimated from few doses ([7]; compound concentrations: 100 nM and 1000 nM (sheet 'Samples'), CATDS: 1.9893156316103101E-2) is reported as 801 nM. It also gave a potency estimated from few doses ([13]; compound concentrations: 100 nM and 1000 nM (sheet 'Samples'), CATDS: 9.38640843647673E-2) of 9.7 nM and a potency estimated from few doses ([5]; compound concentrations: 100 nM and 1000 nM (sheet 'Samples'), CATDS: 0.109953475811368) of 7.53 nM.
`CCn1c(-c2nonc2N)nc2cncc(C(=O)N3CC[C@H](N)C3)c21.Cl` [SB-772077-B] was tested, and the potency estimated from few doses [11, 16] was 1170 nM and the potency estimated from few doses [13, 16] was 95.9 nM.
`COc1cc2ncn(-c3cc(OCc4ccccc4S(C)(=O)=O)c(C#N)s3)c2cc1OC` [GSK319347A] gave a potency estimated from few doses [15] of 1240 nM.
Compound `NS(=O)(=O)c1ccc(N/N=C2\C(=O)Nc3ccc(-c4cnco4)cc32)cc1` [GW276655_KCGS] has a potency estimated from few doses [2, 16] of 983 nM and a potency estimated from few doses [8, 16] of 1770 nM.

— PMC11062922 (Nature Chemical Biology, 2023)
